# Assay results from paper PMC7862700, “An all-to-all approach to the identification of sequence-specific readers for epigenetic DNA modifications on cytosine”.
# Experiments:
# Assay in all cases: DAPPL (digital affinity profiling via proximity ligation, sequencing); 10 mM Tris-HCl pH 7.5, 50 mM NaCl, 1 mM DTT, 4% glycerol, room temperature, 30 min; GST-TFs on glutathione beads, 16-mer random dsDNA library, 0.1% formaldehyde crosslink after washing; high values mean tight binding
# Conditions in all cases: protein: recombinant; tags: N-terminal GST; dsDNA, one strand shown
# ELF1 = ELF1 (Homo sapiens, UniProt P32519 1-619)
# Procedure, shortened: (§1)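 Pools were built from human transcription factors expressed in yeast as GST fusions, captured on glutathione beads and DNA-barcoded, along with a tag-only sample. Incubation with 200 nmole of a 16-mer random double-stranded DNA library lasted 30 min at room temperature in Tris/NaCl/DTT/glycerol buffer, and was followed by washing, 0.1% formaldehyde crosslinking, proximity ligation, PCR amplification and Illumina NextSeq500 sequencing. Binding signal is the quotient of each hexamer's read frequency for a factor and its frequency for the tag-only sample.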
# FEV = target: T1, FEV (Homo sapiens, UniProt Q99581 1-238)
# T1 sequence: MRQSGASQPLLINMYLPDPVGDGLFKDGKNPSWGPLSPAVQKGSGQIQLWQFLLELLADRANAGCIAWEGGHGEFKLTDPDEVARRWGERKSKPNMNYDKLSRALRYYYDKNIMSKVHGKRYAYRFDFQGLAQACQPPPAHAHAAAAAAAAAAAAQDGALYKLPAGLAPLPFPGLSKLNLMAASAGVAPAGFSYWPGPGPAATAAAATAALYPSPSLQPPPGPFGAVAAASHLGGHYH
# Procedure, shortened: as §1
# ETV5 = ETV5 (Homo sapiens, UniProt P41161 1-510)
# Procedure, shortened: as §1
# ELF4 = ELF4 (Homo sapiens, UniProt Q99607 1-663)
# Procedure, shortened: as §1
# ELF3 = target: T2, ELF3 (Homo sapiens, UniProt P78545 1-371)
# T2 sequence: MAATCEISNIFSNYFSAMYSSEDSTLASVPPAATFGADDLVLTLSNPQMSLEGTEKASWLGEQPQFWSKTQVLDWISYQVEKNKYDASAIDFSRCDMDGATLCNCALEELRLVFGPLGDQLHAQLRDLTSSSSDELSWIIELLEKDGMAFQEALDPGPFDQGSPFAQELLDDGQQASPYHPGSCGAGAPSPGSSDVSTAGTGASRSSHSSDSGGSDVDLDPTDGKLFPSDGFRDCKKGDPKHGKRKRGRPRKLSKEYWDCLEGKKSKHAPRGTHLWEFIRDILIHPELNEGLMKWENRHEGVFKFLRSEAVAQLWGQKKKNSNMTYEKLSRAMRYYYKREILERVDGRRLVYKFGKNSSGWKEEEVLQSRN
# Procedure, shortened: as §1
# ETV1 = ETV1 (Homo sapiens, UniProt P50549 1-477)
# Procedure, shortened: as §1
# ERF = target: T3, ERF (Homo sapiens, UniProt P50548 1-548)
# T3 sequence: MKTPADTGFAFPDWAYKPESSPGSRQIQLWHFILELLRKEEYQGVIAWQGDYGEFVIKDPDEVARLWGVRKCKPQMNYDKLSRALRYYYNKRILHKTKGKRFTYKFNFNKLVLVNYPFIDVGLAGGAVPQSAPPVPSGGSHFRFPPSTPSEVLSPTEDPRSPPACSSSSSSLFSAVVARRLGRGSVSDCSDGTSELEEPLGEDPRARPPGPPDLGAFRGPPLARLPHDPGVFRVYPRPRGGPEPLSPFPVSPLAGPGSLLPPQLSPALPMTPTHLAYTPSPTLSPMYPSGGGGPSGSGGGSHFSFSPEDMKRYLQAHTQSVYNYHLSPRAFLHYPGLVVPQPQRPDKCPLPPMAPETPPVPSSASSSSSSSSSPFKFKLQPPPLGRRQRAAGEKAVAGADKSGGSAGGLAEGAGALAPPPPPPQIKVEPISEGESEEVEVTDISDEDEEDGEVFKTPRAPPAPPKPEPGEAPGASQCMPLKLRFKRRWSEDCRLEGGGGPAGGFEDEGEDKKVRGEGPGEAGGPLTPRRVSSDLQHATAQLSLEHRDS
# Procedure, shortened: as §1
# ETV3L = target: T4, ETV3L (Homo sapiens, UniProt Q6ZN32 1-361)
# T4 sequence: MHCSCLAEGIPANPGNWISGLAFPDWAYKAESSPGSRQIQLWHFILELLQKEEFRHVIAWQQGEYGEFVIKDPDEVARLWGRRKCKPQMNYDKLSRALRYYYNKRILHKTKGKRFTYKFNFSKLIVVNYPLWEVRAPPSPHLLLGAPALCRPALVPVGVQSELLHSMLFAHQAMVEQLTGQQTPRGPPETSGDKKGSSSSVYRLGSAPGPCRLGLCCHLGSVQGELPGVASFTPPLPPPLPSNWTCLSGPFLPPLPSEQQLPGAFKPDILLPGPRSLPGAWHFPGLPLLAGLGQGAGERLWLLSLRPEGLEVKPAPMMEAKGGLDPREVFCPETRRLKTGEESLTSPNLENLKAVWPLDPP
# Procedure, shortened: as §1
# ETV3 = target: T5, ETV3 (Homo sapiens, UniProt P41162-2 1-143)
# T5 sequence: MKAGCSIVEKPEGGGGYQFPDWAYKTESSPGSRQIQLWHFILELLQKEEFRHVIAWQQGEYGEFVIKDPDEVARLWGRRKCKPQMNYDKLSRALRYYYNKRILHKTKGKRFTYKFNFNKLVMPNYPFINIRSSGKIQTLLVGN
# Procedure, shortened: as §1
# GABPA = target: T6, GABPA (Homo sapiens, UniProt Q06546 1-454)
# T6 sequence: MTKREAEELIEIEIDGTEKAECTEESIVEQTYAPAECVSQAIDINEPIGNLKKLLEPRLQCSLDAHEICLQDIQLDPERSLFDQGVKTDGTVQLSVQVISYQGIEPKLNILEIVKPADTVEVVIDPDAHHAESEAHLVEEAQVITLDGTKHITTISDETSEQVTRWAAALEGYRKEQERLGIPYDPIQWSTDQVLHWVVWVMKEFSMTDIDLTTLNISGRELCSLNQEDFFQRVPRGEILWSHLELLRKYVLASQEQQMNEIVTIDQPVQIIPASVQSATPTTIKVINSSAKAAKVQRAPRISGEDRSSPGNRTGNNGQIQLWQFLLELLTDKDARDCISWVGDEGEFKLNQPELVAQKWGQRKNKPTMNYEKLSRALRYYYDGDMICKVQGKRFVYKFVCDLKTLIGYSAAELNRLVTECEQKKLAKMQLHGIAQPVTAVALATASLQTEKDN
# Procedure, shortened: as §1
# EHF = target: T7, EHF (Homo sapiens, UniProt Q9NZC4 1-300)
# T7 sequence: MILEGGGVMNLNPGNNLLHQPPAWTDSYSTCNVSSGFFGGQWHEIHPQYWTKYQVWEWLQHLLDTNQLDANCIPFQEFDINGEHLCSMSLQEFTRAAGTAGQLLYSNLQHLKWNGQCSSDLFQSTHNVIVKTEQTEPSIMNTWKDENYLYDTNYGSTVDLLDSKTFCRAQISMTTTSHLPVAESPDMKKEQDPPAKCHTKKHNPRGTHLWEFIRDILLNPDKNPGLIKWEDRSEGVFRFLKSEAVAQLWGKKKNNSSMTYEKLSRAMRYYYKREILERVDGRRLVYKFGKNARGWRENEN
# Procedure, shortened: as §1
# SPI1 = SPI1 (Homo sapiens, UniProt P17947 1-270)
# Procedure, shortened: as §1
# SPIB = SPIB (Homo sapiens, UniProt Q01892 1-262)
# Procedure, shortened: as §1
# ELK4 = target: T8, ELK4 (Homo sapiens, UniProt P28324-2 1-405)
# T8 sequence: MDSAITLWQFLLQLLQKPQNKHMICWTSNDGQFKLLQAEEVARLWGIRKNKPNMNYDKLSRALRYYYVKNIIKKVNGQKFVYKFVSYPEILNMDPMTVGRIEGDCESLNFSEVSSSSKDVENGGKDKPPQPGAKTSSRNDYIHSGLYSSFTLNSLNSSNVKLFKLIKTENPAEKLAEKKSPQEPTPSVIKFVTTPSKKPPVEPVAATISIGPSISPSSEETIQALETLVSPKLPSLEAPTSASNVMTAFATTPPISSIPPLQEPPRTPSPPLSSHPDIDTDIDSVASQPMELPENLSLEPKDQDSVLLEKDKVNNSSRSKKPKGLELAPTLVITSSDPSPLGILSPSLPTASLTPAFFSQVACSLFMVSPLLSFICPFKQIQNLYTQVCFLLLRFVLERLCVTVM
# Procedure, shortened: as §1
# SPDEF = target: T9, SPDEF (Homo sapiens, UniProt O95238 1-335)
# T9 sequence: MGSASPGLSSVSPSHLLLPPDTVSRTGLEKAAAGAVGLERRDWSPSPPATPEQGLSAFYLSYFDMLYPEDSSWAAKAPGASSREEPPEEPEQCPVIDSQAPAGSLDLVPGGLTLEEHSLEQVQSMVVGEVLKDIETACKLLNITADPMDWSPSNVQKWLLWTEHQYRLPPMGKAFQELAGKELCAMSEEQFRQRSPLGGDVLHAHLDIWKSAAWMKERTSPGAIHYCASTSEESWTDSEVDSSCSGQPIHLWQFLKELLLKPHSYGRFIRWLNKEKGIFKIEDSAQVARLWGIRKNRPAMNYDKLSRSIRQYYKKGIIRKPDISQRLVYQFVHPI
# Procedure, shortened: as §1
# ETV6 = ETV6 (Homo sapiens, UniProt P41212 1-452)
# Procedure, shortened: as §1
# Sequence of ETV5 (P41161 whole entry): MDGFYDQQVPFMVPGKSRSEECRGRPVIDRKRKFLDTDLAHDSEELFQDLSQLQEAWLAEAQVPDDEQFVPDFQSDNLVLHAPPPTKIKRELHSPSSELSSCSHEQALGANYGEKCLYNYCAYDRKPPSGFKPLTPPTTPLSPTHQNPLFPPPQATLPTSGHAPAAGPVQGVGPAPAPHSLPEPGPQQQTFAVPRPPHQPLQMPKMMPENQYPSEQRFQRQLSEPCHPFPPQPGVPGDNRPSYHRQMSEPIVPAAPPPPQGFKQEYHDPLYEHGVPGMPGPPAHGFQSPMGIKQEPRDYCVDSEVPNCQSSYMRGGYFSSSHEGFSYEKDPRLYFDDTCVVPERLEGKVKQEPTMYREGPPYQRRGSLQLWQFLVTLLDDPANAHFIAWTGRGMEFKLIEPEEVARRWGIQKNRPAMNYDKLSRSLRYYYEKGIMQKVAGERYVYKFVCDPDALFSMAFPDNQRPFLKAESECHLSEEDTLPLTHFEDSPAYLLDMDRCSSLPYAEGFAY
# Sequence of ETV1 (P50549 whole entry): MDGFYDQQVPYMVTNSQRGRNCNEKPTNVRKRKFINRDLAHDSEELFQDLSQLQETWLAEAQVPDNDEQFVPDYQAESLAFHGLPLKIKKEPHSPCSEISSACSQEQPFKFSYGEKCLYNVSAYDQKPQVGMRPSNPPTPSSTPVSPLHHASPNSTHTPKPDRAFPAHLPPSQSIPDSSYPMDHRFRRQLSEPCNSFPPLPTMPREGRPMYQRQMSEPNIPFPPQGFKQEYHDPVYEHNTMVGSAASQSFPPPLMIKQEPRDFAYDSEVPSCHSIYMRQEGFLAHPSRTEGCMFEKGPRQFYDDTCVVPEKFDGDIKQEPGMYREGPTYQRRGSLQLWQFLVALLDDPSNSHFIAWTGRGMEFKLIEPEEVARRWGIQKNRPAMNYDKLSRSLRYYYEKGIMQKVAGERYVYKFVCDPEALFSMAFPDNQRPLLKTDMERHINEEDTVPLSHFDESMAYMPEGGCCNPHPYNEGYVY
# Sequence of ELF1 (P32519 whole entry, the tested form may be a part): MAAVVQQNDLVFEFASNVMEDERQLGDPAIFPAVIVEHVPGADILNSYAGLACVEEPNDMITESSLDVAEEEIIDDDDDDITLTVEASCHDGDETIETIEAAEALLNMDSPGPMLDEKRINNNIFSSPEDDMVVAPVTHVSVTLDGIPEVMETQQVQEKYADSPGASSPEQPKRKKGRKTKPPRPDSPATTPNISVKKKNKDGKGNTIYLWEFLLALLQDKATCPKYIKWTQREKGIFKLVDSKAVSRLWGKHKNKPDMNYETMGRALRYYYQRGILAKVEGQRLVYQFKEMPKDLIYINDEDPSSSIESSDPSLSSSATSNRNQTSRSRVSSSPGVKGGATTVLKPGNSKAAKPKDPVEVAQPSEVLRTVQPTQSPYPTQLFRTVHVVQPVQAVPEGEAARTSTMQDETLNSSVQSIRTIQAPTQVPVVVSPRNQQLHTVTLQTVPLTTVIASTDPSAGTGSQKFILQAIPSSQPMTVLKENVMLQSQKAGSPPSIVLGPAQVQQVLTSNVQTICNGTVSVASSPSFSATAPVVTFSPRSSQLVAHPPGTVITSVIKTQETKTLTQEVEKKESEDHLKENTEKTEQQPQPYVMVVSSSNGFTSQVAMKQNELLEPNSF
# Sequence of ETV6 (P41212 whole entry): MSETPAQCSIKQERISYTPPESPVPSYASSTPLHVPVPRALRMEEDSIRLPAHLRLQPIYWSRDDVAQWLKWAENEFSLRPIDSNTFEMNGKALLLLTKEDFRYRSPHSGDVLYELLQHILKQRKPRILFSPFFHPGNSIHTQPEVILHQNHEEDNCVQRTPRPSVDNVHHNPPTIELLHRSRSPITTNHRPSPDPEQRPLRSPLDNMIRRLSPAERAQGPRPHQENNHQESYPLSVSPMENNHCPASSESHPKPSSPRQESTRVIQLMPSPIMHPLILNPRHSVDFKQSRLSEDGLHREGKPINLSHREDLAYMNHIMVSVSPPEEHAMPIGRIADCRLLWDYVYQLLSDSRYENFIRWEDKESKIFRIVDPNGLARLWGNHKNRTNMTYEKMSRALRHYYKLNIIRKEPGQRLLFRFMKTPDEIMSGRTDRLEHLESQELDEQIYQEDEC
# Sequence of ELF4 (Q99607 whole entry): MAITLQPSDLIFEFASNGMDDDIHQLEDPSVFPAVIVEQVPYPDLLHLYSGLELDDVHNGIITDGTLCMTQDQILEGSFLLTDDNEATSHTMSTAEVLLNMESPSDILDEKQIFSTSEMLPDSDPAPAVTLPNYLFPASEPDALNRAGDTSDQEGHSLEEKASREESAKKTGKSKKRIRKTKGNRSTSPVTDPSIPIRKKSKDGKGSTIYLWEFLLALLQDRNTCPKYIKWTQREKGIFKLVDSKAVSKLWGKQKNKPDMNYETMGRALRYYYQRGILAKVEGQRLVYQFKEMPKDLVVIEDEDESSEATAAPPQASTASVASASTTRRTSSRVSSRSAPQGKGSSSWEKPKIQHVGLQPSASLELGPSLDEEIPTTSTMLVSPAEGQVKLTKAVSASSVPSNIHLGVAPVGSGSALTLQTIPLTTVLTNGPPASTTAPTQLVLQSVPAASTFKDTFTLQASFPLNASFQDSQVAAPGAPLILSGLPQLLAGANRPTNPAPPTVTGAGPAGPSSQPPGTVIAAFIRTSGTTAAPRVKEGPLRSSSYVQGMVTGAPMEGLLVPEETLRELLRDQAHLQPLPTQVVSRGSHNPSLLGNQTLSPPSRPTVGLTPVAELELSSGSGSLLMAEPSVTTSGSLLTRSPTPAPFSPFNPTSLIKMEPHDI
# Sequence of SPIB (Q01892 whole entry): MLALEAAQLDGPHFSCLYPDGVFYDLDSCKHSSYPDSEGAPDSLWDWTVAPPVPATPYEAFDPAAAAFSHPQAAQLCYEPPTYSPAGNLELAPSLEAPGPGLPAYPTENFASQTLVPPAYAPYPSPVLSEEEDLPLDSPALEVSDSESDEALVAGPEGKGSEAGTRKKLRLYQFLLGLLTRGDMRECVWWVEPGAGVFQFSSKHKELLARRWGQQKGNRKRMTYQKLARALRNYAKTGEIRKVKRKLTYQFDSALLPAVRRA
Sequence,binding signal (ELF1),binding signal (FEV),binding signal (ETV5),binding signal (ELF4),binding signal (ELF3),binding signal (ETV1),binding signal (ERF),binding signal (ETV3L),binding signal (ETV3),binding signal (GABPA),binding signal (EHF),binding signal (SPI1),binding signal (SPIB),binding signal (ELK4),binding signal (SPDEF),binding signal (ETV6)
GCACAC,"1.02 fold enrichment (6-mer frequency, TF over GST control)","1.02 fold enrichment (6-mer frequency, TF over GST control)","1.02 fold enrichment (6-mer frequency, TF over GST control)","1.05 fold enrichment (6-mer frequency, TF over GST control)","1.03 fold enrichment (6-mer frequency, TF over GST control)","1 fold enrichment (6-mer frequency, TF over GST control)","1.12 fold enrichment (6-mer frequency, TF over GST control)","1.04 fold enrichment (6-mer frequency, TF over GST control)","1.05 fold enrichment (6-mer frequency, TF over GST control)",,,,,,,
CGTCCA,"1.05 fold enrichment (6-mer frequency, TF over GST control)",,"1.02 fold enrichment (6-mer frequency, TF over GST control)",,,"1.08 fold enrichment (6-mer frequency, TF over GST control)","1.02 fold enrichment (6-mer frequency, TF over GST control)","1.13 fold enrichment (6-mer frequency, TF over GST control)","1.03 fold enrichment (6-mer frequency, TF over GST control)","1.04 fold enrichment (6-mer frequency, TF over GST control)","1.02 fold enrichment (6-mer frequency, TF over GST control)","1.03 fold enrichment (6-mer frequency, TF over GST control)","1 fold enrichment (6-mer frequency, TF over GST control)","1 fold enrichment (6-mer frequency, TF over GST control)","1.07 fold enrichment (6-mer frequency, TF over GST control)","1.04 fold enrichment (6-mer frequency, TF over GST control)"
